From PubChem BioAssay
Active and inactive are the calls of the source.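 Rule for the calls: active = compounds giving at least 50% inhibition in the cell-based MKP-3 phosphatase rescue imaging test; inactive = the rest.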

Biological target: Dual specificity protein phosphatase 6 (Homo sapiens) (UniProt Q16828)
Assay: Primary imaging screen for DUSP6 inhibitors that restore phospho-Erk in transfected HeLa cells, chemical complementation (AID 609);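 note: phospho-Erk level distribution per well compared with pooled transfected vehicle control wells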
Settings: HeLa MKP-3 transfected, phospho-Erk imaging KS statistic; at 10 µM; hits give high values; cells stimulated with TPA for 15 min

Sequence of Dual specificity protein phosphatase 6 (Homo sapiens) (Q16828 whole entry, looked up): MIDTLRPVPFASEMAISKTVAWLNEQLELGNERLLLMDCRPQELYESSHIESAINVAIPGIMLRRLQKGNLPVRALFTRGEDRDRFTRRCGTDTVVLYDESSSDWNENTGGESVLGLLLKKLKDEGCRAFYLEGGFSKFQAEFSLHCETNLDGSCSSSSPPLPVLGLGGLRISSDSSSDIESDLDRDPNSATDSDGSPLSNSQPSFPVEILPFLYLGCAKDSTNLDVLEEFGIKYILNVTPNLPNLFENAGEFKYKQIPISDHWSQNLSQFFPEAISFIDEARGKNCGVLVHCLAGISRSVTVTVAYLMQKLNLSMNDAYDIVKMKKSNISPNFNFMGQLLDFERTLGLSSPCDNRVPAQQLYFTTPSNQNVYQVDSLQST

inhibition, inactive:
Cc1cc(=O)oc2c(CN3CCN(C)CC3)c(O)c(Cl)cc12 1.48%
C1CNCCNCCNCCN1 10.2%
CC(C(=O)O)c1ccc(-c2ccccc2)c(F)c1 (configuration not stated) 23.4%
Cc1c(C)c2cc(Cl)c(O)c(CN3CCCCC3)c2oc1=O 5.26%
Cc1oc2nc(SCCCC(=O)NCCCO)nc(N)c2c1C 3.56%
CCN(CC)CCNC(=O)c1ccc(NC(C)=O)cc1 5.79%
COC(=O)CC1SC(=O)NC1=O (configuration not stated) 5.26%
Cc1cc(OCC(=O)Nc2ccc3oc(-c4ccncc4)nc3c2)ccc1Cl 7.73%
CCn1cc(C(=O)O)c(=O)c2cc(F)c(N3CCNCC3)nc21 7.39%
COc1ccc(C(=O)Cn2c(N3CCCCC3)nc3c2c(=O)n(C)c(=O)n3C)cc1OC 3.5%
C=CCn1c(=S)[nH]c2nc3c(cc2c1=O)COC(C)(C)C3 3.66%
Cc1cccc(N(CC(O)CN(C)C)S(=O)(=O)c2ccccc2)c1 (configuration not stated) 1.42%
c1ccc(-c2nnc(OCCN3CCOCC3)c3ccccc23)cc1 -5.26%
C[C@@H]1CCC[C@H](C)N1NC(=O)c1ccc(Cl)c(S(N)(=O)=O)c1 21.2%
CCN(CC)CCN1C(=O)C(O)=C(C(=O)c2ccco2)C1c1ccccn1 (configuration not stated) 3.5%
CCC1CCCCN1c1nc(-c2ccncc2)nc2ccccc12 (configuration not stated) 14%
CN1c2ccccc2-c2nc3ccccc3n2C1c1ccco1 (configuration not stated) 6.04%
